PvdQ inh = P. aeruginosa PvdQ acylase inhibitors, primary screen, biochemical, fluorescence, plate reader and imaging, single point | inhibition, % at 10 µM | PvdQ acylase [Pseudomonas aeruginosa LESB58] | 340,000 tested, 0.063% active | purified PvdQ acylase; in the data active = inhibition above about 30%, passing the limit was not always enough;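 also: 0% = vehicle neutral wells and 100% = reference inhibitor wells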
F508del corr = F508del CFTR correction, initial screen, CFBE line, single point | activity (quench increase), % at 7.58 µM | AID 720511, 2013 | 350,000 tested, 0.36% active | CFBE cells, YFP halide quenching; stimulated with forskolin plus potentiator P3; % fluorescence drop versus neutral controls;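 active = mean added fluorescence quench of at least 8% versus neutral control, with both replicates also reaching 8%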;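 also: cells transiently co-express mutant CFTR-F508del with the halide-sensitive YFP; corrector assay measuring rescue of mutant channel to the surface after 24 h compound exposure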
Ecoli rRNA inh = reduced GFP signal of wild-type E. coli, primary screen, bacterial rRNA inhibitor project, GFP/RFP fluorescence, OD600, single point; E. coli WT GFP vs humanized-ribosome RFP mutants, 24 h; active compounds read low; DMSO median 0, no signal -100; GFP signal change (wild-type ribosome), % (no concentration beside the values); 350,000 tested, 1.6% active;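 active = significant combined selectivity score with lowered wild-type GFP, culture density cut under 30%, mutant RFP and density less affected; inactive = any of these conditions unmet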
ERAP1 HTS inh = human ERAP1 aminopeptidase inhibitors, primary screen, biochemical, single point, plate reader. Endoplasmic reticulum aminopeptidase 1 (Homo sapiens), Q9NZ08. recombinant ERAP1, Leu-AMC fluorescence, 60 min. inhibition, % at 10.7 µM. 340,000 tested, 0.15% active. AID 652197, 2013;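 active = mean replicate inhibition of at least 30%, or all replicates individually reaching that 30% level; inactive = mean below 30% and not every replicate reaching it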;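 also: 0% = neutral control wells and 100% = L-leucinethiol positive control wells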
Target sequence (Q9NZ08 whole entry, looked up): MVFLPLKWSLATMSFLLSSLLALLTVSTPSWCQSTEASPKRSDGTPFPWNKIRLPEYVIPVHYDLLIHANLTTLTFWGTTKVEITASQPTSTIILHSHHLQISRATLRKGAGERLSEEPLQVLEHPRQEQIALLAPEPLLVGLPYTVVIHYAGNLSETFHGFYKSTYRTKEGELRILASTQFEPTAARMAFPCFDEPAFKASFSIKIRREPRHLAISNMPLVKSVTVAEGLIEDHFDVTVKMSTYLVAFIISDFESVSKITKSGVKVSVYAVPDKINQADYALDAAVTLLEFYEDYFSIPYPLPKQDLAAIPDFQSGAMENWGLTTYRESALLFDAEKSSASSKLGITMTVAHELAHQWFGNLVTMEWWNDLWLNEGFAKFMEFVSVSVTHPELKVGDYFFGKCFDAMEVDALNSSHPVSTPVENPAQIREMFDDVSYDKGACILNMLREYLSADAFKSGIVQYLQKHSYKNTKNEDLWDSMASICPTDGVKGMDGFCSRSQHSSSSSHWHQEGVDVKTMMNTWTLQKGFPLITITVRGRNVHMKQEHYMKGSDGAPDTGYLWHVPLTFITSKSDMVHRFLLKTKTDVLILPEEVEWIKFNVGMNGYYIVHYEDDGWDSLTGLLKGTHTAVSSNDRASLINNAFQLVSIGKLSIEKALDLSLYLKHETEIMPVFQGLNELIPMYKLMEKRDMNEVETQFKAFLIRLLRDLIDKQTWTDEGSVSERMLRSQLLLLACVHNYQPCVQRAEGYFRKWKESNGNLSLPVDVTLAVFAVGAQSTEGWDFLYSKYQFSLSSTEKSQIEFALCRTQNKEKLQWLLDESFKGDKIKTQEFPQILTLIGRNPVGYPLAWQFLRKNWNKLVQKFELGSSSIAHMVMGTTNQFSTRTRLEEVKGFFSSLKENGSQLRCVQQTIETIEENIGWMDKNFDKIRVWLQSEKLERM
ARNT-TACC3 inh = disruptors of ARNT/TACC3 protein interaction, primary screen, biochemical, AlphaScreen, single concentration; 390,000 tested, 0.66% active; AlphaScreen His-ARNT PAS-B/GST-TACC3 binding, luminescence; TACC3 fragment carries E629A point mutation; inhibition, % at 9.99 µM; Transforming acidic coiled-coil-containing protein 3 (Homo sapiens), Q9Y6A5;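 active = mean inhibition of replicates at least 50% and at least half of replicates each reaching 50%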;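 also: 0% = complete ARNT plus TACC3 wells and 100% = ARNT alone without TACC3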
* hit, by the source's call; . = not tested or not shown. A selection: hits, their analogues and other compounds. The true share with any hit is near 2.1%.

SMILES	PvdQ inh	F508del corr	Ecoli rRNA inh	ERAP1 HTS inh	ARNT-TACC3 inh
Cc1cc(C)nc(NS(=O)(=O)c2ccc(NC(=O)c3ccc(N4C(=O)CCC4=O)cc3)cc2)n1	44*	.	.	.	35
C/C=C/c1cnc2c(c1)C(=O)N([C@H](C)CO)C[C@H](C)[C@H](CN(C)C(=O)Nc1ccc(C(F)(F)F)cc1)O2	.	1	0	-2	-2
C[C@@H]1CN([C@H](C)CO)C(=O)c2cc(NC(=O)Nc3ccc(F)cc3)ccc2O[C@@H](C)CCCCO[C@H]1CN(C)C(=O)Nc1ccc(F)cc1	.	-1	0	3	3
C[C@H](CO)N1C[C@H](C)[C@@H](CN(C)Cc2ccc(-c3ccccc3)cc2)Oc2ccc(NC(=O)Cn3cnnn3)cc2CC1=O	.	-2	-34	0	7
O=C(O)c1cccc2cccc(-c3c4ccc(=O)c(O)c-4oc4c(O)c(O)ccc34)c12	-5	-3	-22*	-1	6
Cc1ccnc(Nc2nc(-c3sc(C)nc3C)cs2)c1	-16	-2	-34*	3	3
CC(C)NC(=O)N(C)C[C@H]1OCCCC[C@H](C)Oc2ccc(NS(=O)(=O)c3cccs3)cc2C(=O)N([C@@H](C)CO)C[C@@H]1C	.	-2	-4	2	-14
N=c1c(C(=O)NC2CCCCC2)cc2c(=O)n3ccccc3nc2n1CC1CCCO1 (stereo not given)	-62	-1	2	103*	-2
Cc1cccc(N=NC(=S)NNc2cccc(C)c2)c1	-6	1	-20*	4	.
CCOC(=O)C(Cc1ccnc2ccccc12)=NO	-22	2	4	3	-7
C[n+]1cccc(C(=O)NCC2CCCO2)c1 (stereo not given)	-23	-1	13	99*	-16
O=C(N/N=C/c1c(O)n(-c2ccc(Cl)cn2)c(=O)c2ccccc12)C1CC1	-7	.	.	.	68*
Cc1c(Cl)cccc1NC(=O)c1ncn[nH]1	-12	4	1	3	73*
Cc1cc(-c2ccccc2)nc2cc(C(=O)NCCCn3ccnc3)nn12	-9	.	.	.	1
COc1cccc(S(=O)(=O)N(C)C[C@@H]2Oc3ncccc3C(=O)N([C@H](C)CO)C[C@@H]2C)c1	.	0	10	46*	2
C[C@H](CO)N1C[C@H](C)[C@@H](CN(C)S(=O)(=O)c2cn(C)cn2)OCCCC[C@H](C)Oc2ccc(NS(=O)(=O)c3ccc(Cl)cc3)cc2C1=O	.	-2	-3	-3	-7
Nc1ccc2ccccc2c1N=Nc1ccccc1	-11	0	-31*	2	19
O=C(/C=C/c1ccccc1Cl)NCCc1ccccc1	-15	0	-26*	-7	3
CCC1=NN(C(=O)C(=O)Nc2ccc(OC)cc2)C(O)(C(F)(F)F)C1 (stereo not given)	-5	-1	-23*	-3	2
O=C1c2cccc3c([N+](=O)[O-])ccc(c23)C(=O)N1Cc1cccnc1	-6	33*	94	6	1
O=C(Nc1nc(-c2ccccc2)c(-c2ccccc2)o1)c1ccc(F)cc1	2	.	.	.	46*
CN1CCN(C(=O)C[C@@H]2C[C@@H]3c4cc(NS(C)(=O)=O)ccc4O[C@@H]3[C@@H](CO)O2)CC1	.	0	3	-3	0
C[C@H](CO)N1C[C@H](C)[C@H](CN(C)C(=O)Nc2cccc3ccccc23)Oc2ncc(-c3cccc(C(F)(F)F)c3)cc2C1=O	.	3	-3	2	9
O=C(O)[C@H](Cc1ccccc1)NC(=O)C(c1ccccc1)(c1ccccc1)c1ccccc1	-13	1	-23*	7	.
N#Cc1ccc(CCc2ccccc2)[nH]c1=O	-14	-3	9	3	-1
O=C(CC(c1ccccc1)c1ccccc1O)N1CCCC1 (stereo not given)	-10	.	-1	-1	6
C[C@@H]1CN([C@H](C)CO)C(=O)c2cc(NC(=O)c3ccccc3)ccc2O[C@@H](C)CCCCO[C@@H]1CN(C)S(=O)(=O)c1cn(C)cn1	.	1	-2	0	29
CO[C@@H]1CN(C)C(=O)c2cc(NC(=O)C3CCOCC3)ccc2OC[C@@H](C)N(Cc2nccs2)C[C@H]1C	.	2	2	1	0

Screening data as filed in PubChem BioAssay.
